Bioassay records (PubChem)
A selection: hits, their analogues and other compounds. The true share with any hit is near 4%.
Peg3 promoter = Peg3 promoter-driven luciferase inhibitors, primary screen, cell-based, HeLa, luciferase luminescence; HeLa PEG-Prom luciferase reporter, overnight; inhibition, % at 20 µM; 360,000 compounds, 1.7% hits;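 active = inhibition of at least 50% at 20 µM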
TWEAK Fn14 block = inhibitors of TWEAK-Fn14 signaling, primary screen, luciferase reporter cells, uHTS; TWEAK-stimulated Fn14 reporter cells, luciferase luminescence, 8 h; inhibition, % at 10 µM; 360,000 compounds, 2% hits; AID 1159606, 2016; in the data active = inhibition above about 50%
HIF-2a block = HIF-2a reporter inhibitors, primary screen, luminescence, 786-0 RCC cells | 786-0 RCC cells HIF-2a reporter, luciferase luminescence, overnight | inhibition, % at 18.8 µM | 360,000 compounds, 0.72% hits | AID 624352, 2012;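 active = inhibition of the luminescence signal of 40% or more relative to plate controls, in a single-dose primary screen at 18.75 µM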
CF NFkB block = inhibitors of PAF-induced NF-kB signaling, primary screen, cell-based, GFP fluorescence, uHTS | inhibition, % at 5 µM | 360,000 compounds, 0.86% hits | KKLEB NF-kB-GFP reporter, GFP fluorescence overnight;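 active = at least 50% inhibition at 5 µM, scaled per plate between neutral and stimulator controls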;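 note: PAF is a Pseudomonas aeruginosa culture filtrate used as stimulus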
TROY NFkB inh = inhibitors of TROY-driven NF-kB signaling, primary screen, Q293 LMP1-TROYcd cells, NF-kB luciferase, uHTS; Q293 LMP1-TROYcd NF-kB luciferase reporter, 4 h; inhibition, % at 10 µM; 360,000 compounds, 0.98% hits; AID 1347056, 2019;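 active = compounds whose plate-normalised and pattern-corrected inhibition of the luciferase reporter signal at the single screening dose is 50% or more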
KKLEB cytotox = cytotoxicity in KKLEB CF airway cells, primary screen, cytotoxicity control for CF NF-kB inhibitor project, cell-based, uHTS, fluorescence assay plates | activity change (cytotoxicity), % at 5 µM | AID 602141, 2011 | 360,000 compounds, 0.36% hits | KKLEB CF airway cells viability, ATPlite luminescence, overnight; hits give low values; cells stimulated with P. aeruginosa culture filtrate;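 active = corrected activity change at or below -50% at 5 µM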
Hits are given with their value; . = inactive; / = no result given; ! = not confirmed by another sample.

SMILES | Peg3 promoter | TWEAK Fn14 block | HIF-2a block | CF NFkB block | TROY NFkB inh | KKLEB cytotox
Oc1ccc(N=Nc2cccc(C(F)(F)F)c2)cc1C=Nc1ccc(N2CCOCC2)cc1 | . | . | . | 78 | . | .
COc1cc(OC)cc(C(=O)NCCS(=O)(=O)N2CCN(Cc3ccccc3)CC2)c1 | . | . | . | . | . | .
O=C(O)c1cc(-c2ccccc2)n(-c2ccc(F)cc2)n1 | 78 | . | . | . | . | .
O=C1CC(c2ccc(Cl)cc2)CC(O)=C1C=NCCO (stereo not given) | . | . | . | . | . | .
CC(=O)Nc1ccc(C=NN=C2c3ccccc3-c3ccccc32)cc1 | 74 | . | . | . | . | .
Cc1ccnc(NC(=O)c2cccc(S(=O)(=O)N3CCCC3)c2)c1 | . | . | . | . | . | .
CCOc1cc(/C=N/NC(=O)c2ccc(=O)n(C)c2)ccc1O | . | . | . | . | . | .
O=S(=O)(Cc1nnnn1-c1ccc(Br)cc1)c1ccccc1 | . | . | . | . | . | .
CC1C/C(=C/c2cccn2C)C(=O)/C(=C/c2cccn2C)C1 (stereo not given) | . | . | . | . | . | .
O=C1CCCCCCCN1Cc1ccccc1 | . | . | . | . | . | .
COc1cc(C(=O)Nc2cc(-c3cn4cccnc4n3)ccc2C)cc(OC)c1OC | . | 91.8 | . | . | . | .
Cc1nc(N2CCCCCC2)c2ccccc2n1 | . | . | . | . | . | .
O[C@@H]1CN(Cc2cccs2)[C@@H](c2ccccc2)C[C@H]1n1cc(C2CC2)nn1 | . | . | . | . | . | .
C=C(C)CN=C1SC(C(=O)Nc2sc3c(c2C(=O)OC)CCC3)C(N)=C1C(N)=O (stereo not given) | . | 57 | . | . | . | .
Cc1ccccc1-n1c(C)cc(/C=C2/C(=N)N3C(c4ccccc4)=CSC3=NC2=O)c1C | . | 55.2 | . | . | . | .
O=C(O)C1c2ccccc2Cc2ccccc21 | . | . | . | . | . | .
CCC(Oc1ccccc1)C(=O)Nc1nnc(C)s1 (stereo not given) | . | . | . | . | . | .
O=[N+]([O-])c1ccc(CN2CCN(c3nc4ccccc4s3)CC2)cc1 | . | . | . | . | . | .
O=S(=O)(NC(=NC1CCCCC1)c1ccccc1)c1ccccc1 | . | . | . | . | . | .
COc1ccc(C(=O)CSC(=S)N2CCCCC2)cc1 | . | 60 | . | . | . | .
O=C(NCc1ccccc1)C1=C[C@H](C2CCCCC2)C[C@H](OCCCCO)O1 | . | . | . | . | . | .
Cc1ccc(C(C)C)c(OCc2ccc(C(=O)N/N=C/c3ccc(O)c(O)c3)cc2)c1 | . | 62 | 72 | . | . | .
COc1ccc(CN2C(=O)C(C)=C(C)C2OC)cc1 (stereo not given) | . | 90 | . | . | . | .
COc1ccc(OC)c(/C=C/C(=O)N2CCN(S(=O)(=O)c3ccc(C)cc3C)CC2)c1 | . | . | . | . | . | .
COc1ccc(C(C(=O)NC2CCCC2)N(Cc2cccnc2)C(=O)Cc2cccs2)c(OC)c1 (stereo not given) | . | . | . | . | . | .
SMILES | Peg3 promoter | TWEAK Fn14 block | HIF-2a block | CF NFkB block | TROY NFkB inh | KKLEB cytotox
C=CCn1c2ccccc2c2nnc(SCCCn3c(=O)[nH]c4ccccc43)nc21 | 65 | 60 | . | . | 68 | .
O=C1N/C(=C/c2ccc(N3CCOCC3)o2)C(=O)N1c1ccccc1 | . | 53.4 | . | . | . | .
Cc1ccc(NS(=O)(=O)c2cc(NC(=O)c3ccc4c(c3)NC(=O)CS4)ccc2C)c(C)c1 | . | 72.1 | . | . | 63.9 | .
COc1ccc(-n2cccc2/C=C2/NC(=O)N(c3cccc(Cl)c3)C2=O)cc1 | . | 56 | . | . | 76 | .
O=[N+]([O-])c1ccc(/C=N/N=C/c2ccc([N+](=O)[O-])o2)o1 | 105 | 84 | . | 83 | . | .
COc1ccc(C(=O)N2CCN(c3cccc(C)c3C)CC2)cc1S(=O)(=O)NC1CC1 | . | . | . | . | . | .
CCN(CC(=O)NC(C)(C)C)C(=O)c1ccccc1SCC(=O)NC1CCCCCCC1 | . | . | . | . | . | .
CC12CCC(=O)C=C1CCC1C2C(O)CC2(C)C1CCC21OCC1=O (stereo not given) | . | . | . | . | . | .
Cc1ccccc1NC(=O)CSc1nnc(-c2ccccc2)n1-c1ccccc1 | . | . | . | . | 56 | .
CSc1nc(-c2ccc(C)cc2)nc(C(Cl)Cl)n1 | 101.8 | . | . | . | . | .
c1ccc(-c2cc(-c3nnc4n3N=C(c3ccc5ccccc5c3)CS4)[nH]n2)cc1 | . | 67.9 | . | . | . | .
CC(C)(C)OC(=O)NCCCCCNC(=O)c1[nH]cnc1C(=O)Nc1ccc(Cl)cc1 | . | 62.0 | . | . | 57.5 | .
COc1ccc(CN2C(=O)C(CC(=O)NC3CCCC3)CC(C(=O)N3CCOCC3)=C2C)cc1 (stereo not given) | . | . | . | . | . | .
O=C(COC(=O)c1ccc(OC(F)F)cc1)NCCC1=CCCCC1 | . | . | . | . | . | .
Oc1ccc(Cc2ccccc2)c2cccnc12 | 69 | . | . | . | . | .
Cc1c(C)c2ccc(OCC(=O)Nc3ccccn3)cc2oc1=O | . | 81.7 | . | . | . | .
O=C(COc1ccccc1)Nc1cccc(-c2nn[nH]n2)c1 | . | . | . | . | . | .
CCOc1cc(N2CCOCC2)c(OCC)cc1NC(=O)COC(=O)COc1ccc(C#N)cc1 | . | . | . | . | . | .
O=C(Cc1ccccn1)c1ccc(Cl)cc1 | . | . | . | . | . | .
Cc1csc2ncnc(N3CCN(C(=S)Nc4ccc(F)cc4F)CC3)c12 | . | 54 | . | . | 90 | .
COC(=O)Cc1ccc(NC(=S)N2CCN(CCO)CC2)cc1 | . | . | . | . | . | .
CCn1c(SCC(=O)Nc2ccccc2C)nnc1-c1ccccc1O | . | . | . | . | . | .
CCc1nnc(NC(=O)c2ccc(S(=O)(=O)N3CCc4ccccc4C3)cc2)s1 | . | . | . | . | . | .
COc1ccc(OC)c(NC(=O)c2nc3ccccc3s2)c1 | . | . | . | . | . | .
